Molecules are shown by their SMILES. Values without a mark were called inactive. Records with an inconclusive call do not appear. Calls of active or inactive are those of the source. Unless noted, calls follow the shape of the dose curve; as a rule, active = well fitted curve in the direction sought with a large enough effect in the repeat runs; inconclusive = weak or mixed curves; inactive = no such curve, though single readings can be large; an effect the other way counts as inactive or inconclusive.

Assay [1] deals with Estrogen receptor beta (Homo sapiens) (UniProt Q92731). The assay is described as follows: qHTS assay to identify small molecule agonists of the estrogen receptor beta (ER-beta) signaling pathway (AID 1259377; active = well fitted activation curve with a large enough effect in the signal ratio in the repeat runs, not every such curve was filed as active; the % refers to the signal ratio). An outline of the steps: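 Read-out: beta-lactamase FRET fluorescence. Cell line: ER-beta-UAS-bla HEK293T in 2% charcoal-stripped FBS. Exposure: 16 hr at 37C. Substrate step: 2 h at room temperature.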
Chain of Estrogen receptor beta (Homo sapiens) (Q92731 whole entry, looked up): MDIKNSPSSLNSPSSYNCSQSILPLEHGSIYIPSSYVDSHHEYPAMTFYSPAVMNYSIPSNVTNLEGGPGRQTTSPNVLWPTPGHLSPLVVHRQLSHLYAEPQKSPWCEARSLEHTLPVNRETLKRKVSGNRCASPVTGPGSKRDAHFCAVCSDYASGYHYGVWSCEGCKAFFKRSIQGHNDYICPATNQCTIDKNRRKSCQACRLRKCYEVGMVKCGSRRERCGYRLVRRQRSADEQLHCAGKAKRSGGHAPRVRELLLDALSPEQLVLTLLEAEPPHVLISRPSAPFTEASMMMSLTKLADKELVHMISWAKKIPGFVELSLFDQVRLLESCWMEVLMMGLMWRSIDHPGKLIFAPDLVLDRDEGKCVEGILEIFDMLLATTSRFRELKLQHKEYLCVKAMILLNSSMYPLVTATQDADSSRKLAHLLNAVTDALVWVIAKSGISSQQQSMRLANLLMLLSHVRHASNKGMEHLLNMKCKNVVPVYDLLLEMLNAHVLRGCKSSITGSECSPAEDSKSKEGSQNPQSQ
A general note: Quantitative high-throughput screening tests each substance at several concentrations.

The target is the same in assay [2]. The assay is described as follows: qHTS assay to identify small molecule antagonists of the estrogen receptor beta (ER-beta) signaling pathway (AID 1259378; active = well fitted inhibition curve with a large enough effect in the signal ratio in the repeat runs, not every such curve was filed as active; the % refers to the signal ratio; also: potency is read from the fitted curve at half-maximal effect). An outline of the steps: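 Antagonist mode: compounds added to beta-lactamase reporter HEK293T ER-beta-UAS cells stimulated with E2 (1nM final), 16 hr at 37C. LiveBLAzer B/G FRET substrate, 2 hours room temperature, fluorescence read-out.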

Assay [3] is described as follows: qHTS assay to identify small molecule agonists of the androgen receptor (AR) signaling pathway in the presence of an antagonist - cell viability counter screen (AID 1259379).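 Also: MDA-kb2 human breast cancer cells carrying an MMTV luciferase reporter; series mostly up to about 92 µM; nearly all actives have a fitted effect of over 25% in size.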 An outline of the steps: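 MDA-kb2 cells (MMTV-luciferase, AR/GR), 3,000/well, 5 h attachment, then 3.0 µM nilutamide (final) and compounds at 15 concentrations. Viability by CellTiter-Fluor fluorescence after 16 h at 37 °C, 0% CO2, in the reporter wells.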

The nature of assay [4]: qHTS assay to identify small molecule agonists of the estrogen receptor beta (ER-beta) signaling pathway - cell viability counter screen (AID 1259380). Also: nearly all actives have a fitted effect of over 30% in size. Also: potency is read from the fitted curve at half-maximal effect. An outline of the steps: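 ER-beta-UAS-bla HEK293T cells in medium with 2% charcoal-stripped FBS, pre-incubated 6 hr, then treated 16 hr at 37C. Cytotoxicity read in the same wells by CellTiter-Glo luminescence after 30 min at room temperature.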

Assay [5] is described as follows: qHTS assay to identify small molecule antagonists of the estrogen receptor beta (ER-beta) signaling pathway - cell viability counter screen (AID 1259382).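 Also: HEK293T cells carrying ER-beta-UAS-bla reporter stimulated with estradiol; series mostly up to about 92 µM; nearly all actives have a fitted effect of over 55% in size.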 An outline of the steps: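 ER-beta-UAS-bla HEK293T cells in 2% charcoal-stripped FBS medium, treated with compound plus 1 nM 17-beta-estradiol for 16 h at 37C. Viability read by CellTiter-Glo luminescence after 30 min at room temperature in the same wells.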

In assay [6] the target is Estrogen receptor (Homo sapiens) (UniProt P03372). The experiment in a line: qHTS assay to identify small molecule agonists of the estrogen receptor alpha (ER-alpha) signaling pathway in the presence of an antagonist (AID 1259383; calls by dose curve; also: top concentration of the series differs between compounds; nearly all actives have a fitted effect of over 15% in size). An outline of the steps: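 VM7Luc4E2 cells express endogenous full-length ER-alpha with an ERE-luciferase reporter and were hormone-deprived for 5 days. Compounds at 15 concentrations were added with 10.0nM ICI-182,780 for 22hr at 37C. Luminescence was read with ONE-Glo.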
Chain of Estrogen receptor (Homo sapiens) (P03372 whole entry, looked up): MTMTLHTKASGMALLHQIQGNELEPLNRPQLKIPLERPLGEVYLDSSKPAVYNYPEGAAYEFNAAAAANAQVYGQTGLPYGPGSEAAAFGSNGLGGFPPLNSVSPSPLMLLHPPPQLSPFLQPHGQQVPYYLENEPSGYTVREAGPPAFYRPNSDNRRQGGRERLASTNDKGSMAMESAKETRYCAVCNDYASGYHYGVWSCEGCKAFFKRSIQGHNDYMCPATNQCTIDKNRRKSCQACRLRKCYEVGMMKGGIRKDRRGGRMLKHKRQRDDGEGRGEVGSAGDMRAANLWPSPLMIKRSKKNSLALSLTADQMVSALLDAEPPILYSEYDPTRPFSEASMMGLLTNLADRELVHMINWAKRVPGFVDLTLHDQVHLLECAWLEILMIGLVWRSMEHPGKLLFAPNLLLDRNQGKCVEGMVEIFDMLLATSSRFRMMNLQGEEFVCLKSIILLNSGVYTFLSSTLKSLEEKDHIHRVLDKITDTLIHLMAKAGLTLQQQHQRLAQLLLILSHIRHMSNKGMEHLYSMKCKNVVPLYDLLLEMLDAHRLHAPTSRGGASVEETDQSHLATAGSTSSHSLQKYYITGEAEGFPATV

Assay [7] is described as follows: qHTS assay to identify small molecule agonists or antagonists of the thyroid stimulating hormone receptor (TSHR) signaling pathway - wild type cell line counter screen (AID 1259384; calls by dose curve). An outline of the steps: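 Counter screen in untransfected Hek293: compounds (15-point titration, triplicate) plus phosphodiesterase inhibitor Ro20-1724 added after 18 h plating; 30 min RT. Intracellular cAMP via competitive d2/cryptate immunoassay, 1 h incubation.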

In assay [8] the target is Thyrotropin receptor (Homo sapiens) (UniProt P16473). The assay is described as follows: qHTS assay to identify small molecule antagonists of the thyroid stimulating hormone receptor (TSHR) signaling pathway (AID 1259385; calls by dose curve; also: nearly all actives have a fitted effect of over 20% in size). In outline: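 Antagonist mode: compound-treated TSHR-expressing HEK293 cells were stimulated with 1.5 ng/mL TSH (final) in presence of Ro20-1724 for 30 min at RT. HTRF cAMP detection after 1 h; each compound tested at 15 concentrations, triplicate.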
Chain of Thyrotropin receptor (Homo sapiens) (P16473 whole entry, looked up): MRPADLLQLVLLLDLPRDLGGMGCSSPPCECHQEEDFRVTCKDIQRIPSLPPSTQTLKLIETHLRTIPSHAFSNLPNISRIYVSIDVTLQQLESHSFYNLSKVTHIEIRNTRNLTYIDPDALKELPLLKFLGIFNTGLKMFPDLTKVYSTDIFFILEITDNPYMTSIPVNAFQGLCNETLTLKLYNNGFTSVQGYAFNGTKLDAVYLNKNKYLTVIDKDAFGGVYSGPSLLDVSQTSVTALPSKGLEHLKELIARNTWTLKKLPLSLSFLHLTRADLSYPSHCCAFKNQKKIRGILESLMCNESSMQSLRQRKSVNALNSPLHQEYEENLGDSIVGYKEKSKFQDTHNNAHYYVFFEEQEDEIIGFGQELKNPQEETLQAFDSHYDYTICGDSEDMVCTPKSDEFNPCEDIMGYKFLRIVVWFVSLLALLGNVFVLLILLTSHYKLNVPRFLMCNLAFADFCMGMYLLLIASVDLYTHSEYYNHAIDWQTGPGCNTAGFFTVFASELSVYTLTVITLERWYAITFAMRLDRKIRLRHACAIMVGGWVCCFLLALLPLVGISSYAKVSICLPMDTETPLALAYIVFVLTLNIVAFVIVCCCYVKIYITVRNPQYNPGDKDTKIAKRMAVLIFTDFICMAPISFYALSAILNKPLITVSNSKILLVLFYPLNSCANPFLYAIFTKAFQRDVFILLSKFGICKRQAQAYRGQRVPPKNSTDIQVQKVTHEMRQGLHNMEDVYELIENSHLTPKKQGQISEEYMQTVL

The nature of assay [9]: qHTS assay to identify small molecule agonists of the estrogen receptor alpha (ER-alpha) signaling pathway in the presence of an antagonist - cell viability counter screen (AID 1259386).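 Also: series mostly up to about 92 µM; cells exposed to compounds for 22 h at 37 °C before the viability read; nearly all actives have a fitted effect of over 30% in size.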 In outline:
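Cell viability in VM7Luc4E2 cells (endogenous full-length ER-alpha) measured by CellTiter-Fluor fluorescence in the same wells as the luciferase screen. Cells pre-cultured 5 days in charcoal-stripped serum, then treated 22 h with compounds at 15 concentrations plus 10.0nM ICI-182,780.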

The nature of assay [10]: qHTS assay to identify small molecule antagonists of the progesterone receptor (PR) signaling pathway - cell viability counter screen (AID 1346798). Also: series mostly up to about 92 µM; nearly all actives have a fitted effect of over 50% in size. An outline of the steps:
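Following a 4 hr attachment, PR-UAS-bla HEK293T cells in charcoal-stripped FBS medium were exposed to compounds with R5020 for 16 hr; CellTiter-Glo was added and luminescence read after 30 min at room temperature.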

Assay [11] is described as follows: qHTS assay to identify small molecule agonists of the progesterone receptor (PR) signaling pathway - cell viability counter screen (AID 1346799; calls by dose curve; also: nearly all actives have a fitted effect of over 45% in size). An outline of the steps: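 Here, 3,000 PR-UAS-bla HEK293T cells per well were treated with compounds for 16 hr after a 6 hr preincubation at 37C and 5% CO2; cell viability is the CellTiter-Glo luminescence signal.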

The nature of assay [12]: qHTS assay to identify small molecule antagonists of the TGF-beta/Smad signaling pathway - cell viability counter screen (AID 1346824). Also: nearly all actives have a fitted effect of over 50% in size. An outline of the steps:
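Cytotoxicity counter-screen run in the same wells as the beta-lactamase Smad reporter read: CellTiter-Glo luminescence after 30 min at room temperature. HEK 293T SBE-bla cells had 5 hr compound exposure at 37 C with TGF-beta1 (0.25 ng/mL stock).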

Assay [13] is described as follows: qHTS assay to identify small molecule agonists of the TGF-beta/Smad signaling pathway - cell viability counter screen (AID 1346829). Also: top concentration of the series differs between compounds; nearly all actives have a fitted effect of over 45% in size. In outline: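 Tox21 qHTS format: SBE-bla HEK 293T cells treated with DMSO-dissolved compounds for 5 hr; CellTiter-Glo luminescence after 30 min at room temperature.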
A short description of assay [14]: qHTS assay to identify small molecule agonists of the TGF-beta/Smad signaling pathway (AID 1346859; active = well fitted activation curve with a large enough effect in the signal ratio in the repeat runs, not every such curve was filed as active; the % refers to the signal ratio; also: series mostly up to about 77 µM). An outline of the steps: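 Each well held 4,000 SBE-bla HEK 293T cells incubated overnight before compound addition; 5 hr later the cleavable FRET substrate went on for 2 hr at room temperature, and fluorescence was read at two emissions.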
Assay [15] concerns the target Thyrotropin-releasing hormone receptor (Homo sapiens) (UniProt P34981). The experiment in a line: qHTS assay to identify small molecule agonists of the thyrotropin-releasing hormone receptor (TRHR) signaling pathway (AID 1346891; calls by dose curve; also: series mostly up to about 58 µM). An outline of the steps:
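Screening of agonists relied on calcium signalling in HEK293 cells expressing human TRHR: dye loading 2 h at 37 °C preceded compound addition and a 3-min fluorescence time course.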

Assay [16] in a line: Human pregnane X receptor (PXR) small molecule agonists, qHTS cell viability counter screen (AID 1346977). Also: nearly all actives have a fitted effect of over 50% in size. In outline: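 Tox21 qHTS format; PXR-Luc HepG2, 2,000/well, charcoal-stripped FBS 5%. Cpd exposure 24hr. Read: CellTiter-Fluor fluorescence, multiplexed with luciferase.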
The target in assay [17] is Progesterone receptor (Homo sapiens) (UniProt P06401). The assay is described as follows: qHTS assay to identify small molecule agonists of the progesterone receptor (PR) signaling pathway (AID 1346784; calls by dose curve; also: nearly all actives have a fitted effect of over 30% in size). An outline of the steps:
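Compounds were tested for PR agonism in HEK 293T cells bearing a beta-lactamase gene under UAS control. Treatment lasted 16 hr at 37C; signal came from fluorescence of a FRET substrate.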

For assay [18] the target is unchanged. The experiment in a line: qHTS assay to identify small molecule antagonists of the progesterone receptor (PR) signaling pathway (AID 1346795; active = well fitted inhibition curve with a large enough effect in the signal ratio in the repeat runs, not every such curve was filed as active; the % refers to the signal ratio). In outline:
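In HEK293T cells bearing the PR-UAS-bla reporter, compound effects on promegestone-driven (1 nM) beta-lactamase expression are assessed after 16 hr using a fluorescent FRET substrate incubated 2 hr at room temperature.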

The target of assay [19] is Thyrotropin-releasing hormone receptor (Homo sapiens) (UniProt P34981). The experiment in a line: qHTS assay to identify small molecule antagonists of the thyrotropin-releasing hormone receptor (TRHR) signaling pathway (AID 1346877; active = well fitted inhibition curve with a large enough effect in the repeat runs, not every such curve was filed as active; also: series mostly up to about 51 µM). In outline:
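TRHR-expressing HEK293 cells loaded with calcium dye for 2 h at 37 C; compounds pre-incubated 5 min at room temperature before TRH challenge at 1 nM final. Intracellular calcium fluorescence read kinetically for 3 min; 15 concentrations in triplicate.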

In assay [20] the target is Androgen receptor (Homo sapiens) (UniProt P10275). The experiment in a line: qHTS assay to identify small molecule agonists of the androgen receptor (AR) signaling pathway in the presence of an antagonist (AID 1259381; calls by dose curve; also: nearly all actives have a fitted effect of over 15% in size). In outline:
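MDA-kb2 cells carrying MMTV-luciferase (AR/GR responsive), 3,000 cells/well, co-treated with 3.0 uM nilutamide final. Compounds at 15 concentrations, 16 hr at 37C without CO2. Luciferase luminescence read after 30 min with ONE-Glo.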
% is scaled to controls: 0 for no effect and ±100 for the full control effect.

Chain of Androgen receptor (Homo sapiens) (P10275 whole entry, looked up): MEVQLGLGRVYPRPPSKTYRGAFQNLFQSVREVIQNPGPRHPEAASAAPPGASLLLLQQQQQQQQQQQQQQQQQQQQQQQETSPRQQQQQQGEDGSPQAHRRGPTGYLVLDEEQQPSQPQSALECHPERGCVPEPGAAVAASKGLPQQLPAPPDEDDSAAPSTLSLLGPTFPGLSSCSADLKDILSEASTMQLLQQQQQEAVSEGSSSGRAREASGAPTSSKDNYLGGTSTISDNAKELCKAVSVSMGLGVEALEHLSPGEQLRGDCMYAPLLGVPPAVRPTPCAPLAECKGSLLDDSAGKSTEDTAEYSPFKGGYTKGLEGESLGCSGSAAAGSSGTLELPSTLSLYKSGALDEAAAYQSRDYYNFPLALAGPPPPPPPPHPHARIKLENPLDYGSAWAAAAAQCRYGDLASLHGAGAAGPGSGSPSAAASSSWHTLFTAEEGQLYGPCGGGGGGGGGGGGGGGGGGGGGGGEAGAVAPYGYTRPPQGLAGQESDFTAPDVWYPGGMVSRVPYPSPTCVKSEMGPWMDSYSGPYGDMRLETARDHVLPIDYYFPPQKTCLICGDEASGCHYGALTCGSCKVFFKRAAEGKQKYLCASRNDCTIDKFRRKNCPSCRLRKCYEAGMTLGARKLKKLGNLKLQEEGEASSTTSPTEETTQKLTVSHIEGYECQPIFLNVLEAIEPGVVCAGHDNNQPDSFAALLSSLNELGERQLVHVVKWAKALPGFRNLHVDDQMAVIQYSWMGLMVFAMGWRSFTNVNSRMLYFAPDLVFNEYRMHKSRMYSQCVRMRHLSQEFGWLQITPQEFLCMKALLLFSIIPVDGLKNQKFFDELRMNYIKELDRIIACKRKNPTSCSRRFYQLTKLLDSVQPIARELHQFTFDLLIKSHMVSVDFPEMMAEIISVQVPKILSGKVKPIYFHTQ
Chain of Progesterone receptor (Homo sapiens) (P06401 whole entry, looked up): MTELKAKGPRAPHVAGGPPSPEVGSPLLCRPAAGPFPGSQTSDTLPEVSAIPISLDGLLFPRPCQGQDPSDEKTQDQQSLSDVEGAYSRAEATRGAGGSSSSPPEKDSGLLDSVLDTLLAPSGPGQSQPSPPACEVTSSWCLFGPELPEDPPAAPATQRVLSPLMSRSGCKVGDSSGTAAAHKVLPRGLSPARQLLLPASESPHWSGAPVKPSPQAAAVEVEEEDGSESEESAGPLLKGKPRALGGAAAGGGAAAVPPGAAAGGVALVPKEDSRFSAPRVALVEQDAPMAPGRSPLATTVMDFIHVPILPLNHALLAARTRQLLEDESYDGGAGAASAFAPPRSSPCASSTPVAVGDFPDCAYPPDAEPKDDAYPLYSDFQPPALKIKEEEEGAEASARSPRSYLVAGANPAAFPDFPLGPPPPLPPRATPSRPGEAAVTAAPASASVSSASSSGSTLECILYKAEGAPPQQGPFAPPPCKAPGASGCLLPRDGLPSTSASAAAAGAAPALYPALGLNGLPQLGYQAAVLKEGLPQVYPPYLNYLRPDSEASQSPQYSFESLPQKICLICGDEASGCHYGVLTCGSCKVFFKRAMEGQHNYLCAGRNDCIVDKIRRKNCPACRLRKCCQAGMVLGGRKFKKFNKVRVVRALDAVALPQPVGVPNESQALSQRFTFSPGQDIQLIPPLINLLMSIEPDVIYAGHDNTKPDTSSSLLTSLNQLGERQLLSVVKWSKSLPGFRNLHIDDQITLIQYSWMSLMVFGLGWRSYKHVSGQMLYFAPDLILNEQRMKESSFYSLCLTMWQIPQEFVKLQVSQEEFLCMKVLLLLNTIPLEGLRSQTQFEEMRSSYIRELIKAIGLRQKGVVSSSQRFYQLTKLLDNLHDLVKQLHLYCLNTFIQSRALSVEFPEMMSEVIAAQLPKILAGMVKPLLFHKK
Chain of Thyrotropin-releasing hormone receptor (Homo sapiens) (P34981 whole entry, looked up): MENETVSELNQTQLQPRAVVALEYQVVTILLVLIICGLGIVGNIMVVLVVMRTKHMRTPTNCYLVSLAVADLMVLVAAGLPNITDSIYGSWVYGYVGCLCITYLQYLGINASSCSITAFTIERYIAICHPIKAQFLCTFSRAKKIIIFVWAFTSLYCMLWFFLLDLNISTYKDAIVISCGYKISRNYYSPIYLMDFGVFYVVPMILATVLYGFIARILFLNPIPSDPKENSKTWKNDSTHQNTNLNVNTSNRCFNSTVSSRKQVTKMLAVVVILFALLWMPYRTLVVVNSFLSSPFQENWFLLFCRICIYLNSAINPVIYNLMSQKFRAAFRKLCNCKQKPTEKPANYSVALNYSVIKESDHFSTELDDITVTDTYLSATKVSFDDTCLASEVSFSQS

As for `CCC(=O)OCCc1ccccc1`, the Potency entry in assay [1], in assay [2], in assay [3], in assay [4], in assay [5] and in assay [6] was “inactive” throughout. In addition, the Potency result in assay [8], in assay [9], in assay [10], in assay [11], in assay [12] and in assay [13] was “inactive” each time. Moreover, the Potency entry in [14], in [15] and in assay [16] was “inactive” each time. For the same molecule, in assay [7], the molecule was called inactive.

For the molecule `CCc1c(C(=O)O)c(=O)cnn1-c1ccc(Cl)cc1`, the Potency entry in [1], in assay [2], in assay [3], in [4], in [5] and in [6] was “inactive” in each case. In addition, the Potency entry in assay [8], in assay [9], in assay [18], in [10], in assay [11] and in [12] was “inactive” in each case. Besides, the Potency entry in assay [13], in assay [14], in assay [19], in assay [15] and in assay [16] was “inactive” each time. In addition, the outcome in assay [7] and in assay [17] was inactive.

On to `Cc1cnccn1`, for which the Potency result in assay [1], in assay [2], in [3], in assay [4], in assay [20] and in [5] was “inactive” each time. For the same molecule, the Potency entry in [9], in [18], in assay [10], in [11], in assay [12] and in assay [13] was “inactive” each time. Also, the Potency entry in assay [14], in [19], in [15] and in [16] was “inactive” each time. Moreover, in [17], the molecule was called inactive.

For the molecule `COc1ccc(-n2nc(CCC(=O)N(C)O)cc2-c2ccc(Cl)cc2)cc1`, the Potency result in assay [1], in assay [3], in [20], in assay [6], in [8] and in [9] was “inactive” throughout. In addition, the Potency entry in assay [13], in [14] and in assay [15] was “inactive” each time. The Potency in assay [2] and in assay [4] was 7.5 µM (active) in each case. Besides, the result in assay [7] was inactive.

As to `Cc1cccc(C)n1`, the Potency entry in assay [1], in assay [2], in assay [3], in assay [4], in assay [20] and in assay [5] was “inactive” in each case. In addition, the Potency result in assay [6], in assay [8], in assay [18], in assay [10], in [11] and in assay [13] was “inactive” each time. Further, the Potency entry in [14] and in assay [16] was “inactive” throughout. Also, the outcome in assay [7] and in assay [17] was inactive.

Regarding `C=C/C=C/C=C/CCCCC`, the activation in assay [1] was -0.263% [at 19 µM]; in [20], 5.43% [at 19 µM]; in [6], -1.21% [at 19 µM]; in assay [17], -1.1% [at 19 µM]; in assay [14], -2.28% [at 15.8 µM]. Also, in assay [2], the activity, negative = inhibition is -14.6% [at 19 µM]. For the same molecule, the activity change, negative = cytotoxicity is 1.29% [at 19 µM] in assay [3]; -7.99% [at 19 µM] in assay [4]; 0.024% [at 19 µM] in assay [5]; -2.67% [at 19 µM] in assay [9]; 13.8% [at 18.9 µM] in assay [10]; -2.82% [at 19 µM] in assay [11]. The activity change, negative = cytotoxicity in assay [16] is 3.3% [at 19 µM]. The cAMP activity change in assay [7] was 0.413% [at 18.9 µM]. The activity change, negative = inhibition in [8] was 1.23% [at 19 µM]. Besides, the viability change, negative = cytotoxic in assay [12] was -6.86% [at 15.8 µM].

As to `CN(C)CCN1CCOCC1`, the Potency entry in assay [1], in [2], in [3], in assay [4], in assay [5] and in assay [6] was “inactive” each time. Also, the Potency entry in [8], in assay [9], in assay [18], in [10], in assay [11] and in assay [12] was “inactive” each time. Further, the Potency result in [14], in assay [19], in assay [15] and in assay [16] was “inactive” throughout. For the same molecule, the call in assay [7] and in assay [17] was inactive.

The values above are taken from PubChem BioAssay (Tox21).
